Records with an inconclusive call do not appear. Values without a mark were called inactive. Active and inactive are the calls of the source. Calls follow the shape of the dose curve; as a rule, active = well fitted cell-killing curve with a large enough effect in the repeat runs; inconclusive = weak or mixed curves, or effect the other way; inactive = flat fitted curve, though single readings scatter.
Assay: qHTS RealTime-Glo MT Cell Viability Assay in HEK293 cells - 16 hour (AID 1224872); also: nearly all actives have a fitted effect of over 50% in size; as to activity change, negative = cytotoxicity: top concentration of the series differs between compounds
Settings: RealTime-Glo luminescence; series mostly up to 76.8 µM; activity change, negative = cytotoxicity: at the top concentration
From the text: National Center for Advancing Translational Sciences [NCATS]
NIH Chemical Genomics Center [NCGC]
U.S. Environmental Protection Agency [EPA]
National Institutes of Environmental Health Sciences [NIEHS]
National Toxicology Program [NTP]
U.S. Food and Drug Administration [FDA]
Measure of cell viability is critical in the cell-base assay. Analysis of cell viability is necessary for the characterization of cell responses to cytotoxic drugs and environmental stress. A RealTime-Glo MT Cell Viability Assay to monitor cell viability in real time of continues cell culture during 40 hours of compound treatment was used to screen Tox21 10K library compounds in Hek293 cells. The RealTime-Glo MT Cell Viability Assay is a nonlytic, homogeneous, bioluminescent method to measure cell viability in real time using a simple, plate-based method. The assay involves adding NanoLuc luciferase and a cell-permeant prosubstrate to cells in culture. Viable cells reduce the proprietary prosubstrate to generate a substrate for NanoLuc luciferase. This substrate diffuses from cells into the surrounding culture medium, where it is rapidly used by the NanoLuc Enzyme to produce a luminescent signal. The signal correlates with the number of viable cells, making the assay well suited for cytotoxicity studies.
Tox21 Assay Protocol Summary:
The mixture of Hek293 cell suspension and reagents were dispensed at 600cells/6 ul/well in 1536-well tissue culture treated black solid bottom plates using a Multidrop dispenser. After the assay plates were incubated at a 37 C/5% CO2 incubator for 5 hours, 23 nL of compounds dissolved in DMSO, positive and negative controls was transferred to the assay plate by a pintool work station. The plates were incubated at 37 C for 40 hours. The luminescence intensity were measured at 0h, 8h, 16h, 24h, 32h and 40h time points using ViewLux plate reader during compound treatment.
For CCCC(C)C(=O)O (stereo not given), the “activity change, negative = cytotoxicity” value was -0.224%.
With O=C(O)c1ccccc1S the “activity change, negative = cytotoxicity” value was 5.83% [at 35.3 µM].
In the case of CC(C)COC(=O)c1ccccc1O, the “activity change, negative = cytotoxicity” value is reported as -0.611%.
With Nc1cc(N)cc(C(=O)O)c1 the “activity change, negative = cytotoxicity” value was 9.48%.
In the case of NC(=O)c1c(Cl)cccc1Cl, the “activity change, negative = cytotoxicity” value is reported as 9.52%.
In the case of c1cc(CN2CCCCC2)cc(OCCCNc2nc3ccccc3s2)c1, the Potency is reported as 9.52 µM (active).
In the case of NC(CS)C(=O)O (stereo not given), the “activity change, negative = cytotoxicity” value is reported as 9.2% [at 35.3 µM].
In the case of C#CC(C)(O)CC(C)C (stereo not given), the “activity change, negative = cytotoxicity” value is reported as 19.1%.
In the case of O=C(O)c1cccc(C(=O)O)n1, the “activity change, negative = cytotoxicity” value is reported as 2.77%.
With C=C(C)C(=O)OCCC(C)OC(=O)C(=C)C (stereo not given) the “activity change, negative = cytotoxicity” value was 16.5%.
Compound C=C(C)C(=O)OCCCCCCCCCCCCCCCCCC has an activity change, negative = cytotoxicity of 9.27% [at 15.8 µM].
With Nc1ccc2cc(S(=O)(=O)O)ccc2c1 the “activity change, negative = cytotoxicity” value was 0.153%.
In the case of COC(=O)C1=C(C)NC(C)=C(C(=O)OCC(C)=O)C1c1ccccc1[N+](=O)[O-] (stereo not given), the “activity change, negative = cytotoxicity” value is reported as -3.32% [at 35.3 µM].
For C[N+](C)(C)CC[N+]1(C)Cc2c(Cl)c(Cl)c(Cl)c(Cl)c2C1, the “activity change, negative = cytotoxicity” value was 4.13% [at 35.3 µM].
In the case of C=C(C)[C@H]1CC=C(C)CC1, the “activity change, negative = cytotoxicity” value is reported as 3.11%.
For OC[C@H]1O[C@@H]2O[C@H]3[C@H](O)[C@@H](O)[C@@H](O[C@H]4[C@H](O)[C@@H](O)[C@@H](O[C@H]5[C@H](O)[C@@H](O)[C@@H](O[C@H]6[C@H](O)[C@@H](O)[C@@H](O[C@H]7[C@H](O)[C@@H](O)[C@@H](O[C@H]8[C@H](O)[C@@H](O)[C@@H](O[C@H]9[C@H](O)[C@@H](O)[C@@H](O[C@H]1[C@H](O)[C@H]2O)O[C@@H]9CO)O[C@@H]8CO)O[C@@H]7CO)O[C@@H]6CO)O[C@@H]5CO)O[C@@H]4CO)O[C@@H]3CO, the “activity change, negative = cytotoxicity” value was 7.19% [at 35.3 µM].
Work on Cn1ccc2cc3c(cc21)CCN3C(=O)Nc1cccnc1 yielded an activity change, negative = cytotoxicity of -8.97% [at 15.8 µM].
For O=C(O)c1ccc[n+]([O-])c1, the “activity change, negative = cytotoxicity” value was -0.825% [at 35.3 µM].
With Cc1ccc(Nc2ccc(O)c3c2C(=O)c2ccccc2C3=O)cc1 the “activity change, negative = cytotoxicity” value was 4.15%.
With COC(C(=O)O)c1ccccc1 (stereo not given) the “activity change, negative = cytotoxicity” value was 8.48%.
For Cc1ncc(CSSCc2cnc(C)c(O)c2CO)c(CO)c1O, the “activity change, negative = cytotoxicity” value was 18.6% [at 35.3 µM].
In the case of C#CC(O)C(CC)CCCC (stereo not given), the “activity change, negative = cytotoxicity” value is reported as 20.2%.
In the case of C=C(C)C1CC=C(C)C(O)C1 (stereo not given), the “activity change, negative = cytotoxicity” value is reported as 8.61%.
With c1ccc(CCCc2ccccn2)cc1 the “activity change, negative = cytotoxicity” value was -2.56%.
For COc1ccc(NC(C)=O)cc1, the “activity change, negative = cytotoxicity” value was 0.239%.
In the case of CCCCN(CCO)CCO, the “activity change, negative = cytotoxicity” value is reported as 7.34%.
With NC(=O)CCCCC1CCSS1 (stereo not given) the “activity change, negative = cytotoxicity” value was 0.528% [at 35.3 µM].
With C=C(C)C(=O)NCCC[N+](C)(C)C the “activity change, negative = cytotoxicity” value was 4.18%.
With C=C(C)C(=O)NCCCN(C)C the “activity change, negative = cytotoxicity” value was 6.5%.
For CCCCCCOC(=O)c1ccccc1O, the “activity change, negative = cytotoxicity” value was 6.12%.
For Cc1ccccc1Br, the “activity change, negative = cytotoxicity” value was 5.2%.
With CC(C)c1ccc2oc3nc(N)c(C(=O)O)cc3c(=O)c2c1 the “activity change, negative = cytotoxicity” value was 17.6% [at 35.3 µM].
For CCCCCOC(=O)Nc1nc(=O)n([C@@H]2O[C@H](C)[C@@H](O)[C@H]2O)cc1F, the “activity change, negative = cytotoxicity” value was 4.52% [at 35.3 µM].
With COc1nc(C)nc(N)n1 the “activity change, negative = cytotoxicity” value was 1.82%.
With CC(=O)N[C@@H](CCC(N)=O)C(=O)O the “activity change, negative = cytotoxicity” value was 3.33% [at 35.3 µM].
With CC1=CCC2C(C1)C2(C)C (stereo not given) the “activity change, negative = cytotoxicity” value was 1.16%.
In the case of CCN1CCCC(OC(=O)C(c2ccccc2)c2ccccc2)C1 (stereo not given), the “activity change, negative = cytotoxicity” value is reported as 6.9% [at 35.3 µM].
In the case of CCCCCC[C@@H](CCC)C(=O)O, the “activity change, negative = cytotoxicity” value is reported as 7.97% [at 35.3 µM].
For CC1(C)OC(=O)Nc2ccc(Br)cc21, the “activity change, negative = cytotoxicity” value was 1.91% [at 35.3 µM].
In the case of CCc1cc(S(=O)(=O)O)c2cc(C(C)C)cccc1-2, the “activity change, negative = cytotoxicity” value is reported as 4.06% [at 35.3 µM].
% is scaled to controls: 0 for no effect and ±100 for the full control effect; potency is read from the fitted curve at half-maximal effect.
